Structures can show the parent of a compound that is named as a salt.
system: MARIMO; test: cell viability relative to vehicle control; higher = less cytotoxic; conditions: 10 µM; SRSF2 genotype: SRSF2 P95H/wt
Outline: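 Each screen used CRISPR-edited mutant and wild-type clones from four leukaemia lines. Compounds were acoustically dispensed at a single 10 µM dose, and CellTiter-Glo luminescence was read after 48 h with the supernatant first removed. Viability was analysed in Genedata Screener and given as percent of the on-plate vehicle control.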

SMILES | cell viability [%]
O=C1CCC[C@@H]2[C@H]3CCCN4CCC[C@@H](CN12)[C@@H]34 [Matrine ((+)-Matrine)] | 107
C=C[C@H]1CN2CC[C@H]1C[C@H]2[C@H](O)c1ccnc2ccccc12 [Cinchonidine] | 94.6
Cn1cc(C2=C(c3cn(C4CCN(Cc5ccccn5)CC4)c4ccccc34)C(=O)NC2=O)c2ccccc21 | 93
O=C(O)CNC(=O)c1c(O)c2ccccc2n(Cc2ccccc2)c1=O | 94.3
O=c1[nH]c2ccc(Cl)cc2c(N[C@@H]2CN3CCC2CC3)c1-c1nc2ccccc2[nH]1 | 0.55
NCC(O)c1ccc(O)cc1 (racemic) [(+,-)-Octopamine HCl] | 96.5
C=C1[C@H]2C[C@@]3([C@@H]1O)[C@@H](CC2=O)[C@]12[C@@H]4C[C@H]3[C@H]1N(CC)C[C@]4(C)CC[C@@H]2O [Songorine] | 98
COc1cc2c(cc1OC)[C@@H](Cc1ccc(O)c(Oc3cc4c(cc3OC)CCN(C)[C@@H]4Cc3ccc(O)cc3)c1)N(C)CC2.[O-][Cl+3]([O-])([O-])O [Liensinine perchlorate] | 55.5
CC(=O)O[C@H]1C(=O)[C@@]2(C)[C@H]([C@H](OC(=O)c3ccccc3)[C@]3(O)C[C@H](O)C(C)=C1C3(C)C)[C@]1(OC(C)=O)CO[C@@H]1C[C@@H]2O | 100
CC(C)[C@]12O[C@H]1[C@@H]1O[C@]13[C@]1(O[C@H]1C[C@H]1C4=C(CC[C@@]13C)C(=O)OC4)[C@@H]2O [Triptolide] | 10.4
CC1=C[C@]23C(=O)[C@@H](C=C(CO)[C@@H](O)[C@]2(O)[C@H]1O)[C@H]1[C@@H](C[C@H]3C)C1(C)C [Ingenol] | 109

same assay, conditions: 10 µM; SRSF2 genotype: SRSF2 wt/wt

SMILES | cell viability [%]
C/C(=C\c1csc(C)n1)[C@@H]1C[C@@H]2O[C@@H]2CCC[C@H](C)[C@H](O)[C@@H](C)C(=O)C(C)(C)[C@@H](O)CC(=O)O1 [Epothilone A] | 5.2
C[C@]12C=CC(=O)C=C1CC[C@@H]1[C@@H]2CC[C@@]2(C)[C@H]1CC[C@]2(C)O [Methandrostenolone] | 105
C#C[C@]1(O)C=C[C@H]2[C@@H]3CCC4=CC(=O)CC[C@@H]4[C@H]3CC[C@@]21CC [Gestodene] | 97.2
C/C=C\c1cc(OC)c(OC)cc1OC [Beta-Asarone] | 102
Cc1c(N)nc(C(CC(N)=O)NCC(N)C(N)=O)nc1C(=O)NC(C(=O)NC(C)C(O)C(C)C(=O)NC(C(=O)NCCc1nc(-c2nc(C(=O)NCCC[S+](C)C)cs2)cs1)C(C)O)C(O[C@@H]1O[C@@H](CO)[C@@H](O)[C@H](O)[C@@H]1O[C@H]1O[C@H](CO)[C@@H](O)[C@H](OC(N)=O)[C@@H]1O)c1cnc[nH]1 (some centres undefined) [Bleomycin sulfate] | 8.15
Cc1cccc(C(C)c2c[nH]cn2)c1C (centres undefined) [Medetomidine HCl] | 107
CCC1(c2ccc(N)cc2)CCC(=O)NC1=O (centres undefined) [Aminoglutethimide (Cytadren)] | 101
COc1cc2c(cc1O)CC1NCCc3cc(OC)c(O)c-2c31 (centres undefined) [Norisoboldine] | 90.2
Cc1cccc(Cc2c[nH]cn2)c1C [Detomidine HCl] | 95.3
COC1=C[C@@H]2[C@@H]3Cc4ccc(OC)c(O)c4[C@]2(CCN3C)CC1=O [Sinomenine hydrochloride] | 101
CC(C)=CCCC(C)(O)C1CCC2(C)C1C(O)CC1C3(C)CCC(O)C(C)(C)C3C(OC3OC(CO)C(O)C(O)C3O)CC12C [(20R)-Ginsenoside Rh1] | 98.8
CN(C)C(=O)Oc1ccc[n+](C)c1 [Pyridostigmine Bromide (Mestinon)] | 98.7
C=CC1CN2CCC1CC2C(O)c1ccnc2ccccc12 (centres undefined) [Cinchonine.cdx] | 105
CC[C@@H]1CN2CC[C@@]3(C(=O)Nc4ccccc43)[C@@H]2C[C@@H]1/C(=C\OC)C(=O)OC [Corynoxine] | 69.5
C[C@@]12C[C@@H](c3ccoc3)OC(=O)[C@@H]1CC[C@]1(C)[C@H]2[C@@H]2C=C[C@@]1(O)C(=O)O2 [Columbin] | 106
Nc1nc(N)nc(N)n1 [Melamine] | 99
O=C(/C=C/c1ccccc1)OC[C@H]1O[C@@H](O[C@@H]2OC=C[C@H]3[C@H](O)[C@@H]4O[C@]4(CO)[C@@H]23)[C@H](O)[C@@H](O)[C@@H]1O [Picroside I] | 98.7
Cc1cccc(C)c1NC1=NCCCS1 [Xylazine HCl] | 96.8

Reference: the supplement of paper PMC10981050
